“And” between values parts separate entries of the source, which are not always exact repeats. Identical values can stand only once. Records with an inconclusive call do not appear. The source made the active and inactive calls. Unless noted, the call rests on the fitted dose curve; in most records, active means well fitted curve in the direction sought with a large enough effect; inconclusive means small, poorly fitted or top-dose-only effect, or another doubt; inactive means no such curve, though single readings can be large; an effect the other way counts as inactive or inconclusive.
Tests used:
[1] = qHTS Assay for Lipid Storage Modulators (AID 1519; calls by dose curve); details: Drosophila S3 cells, BODIPY lipid droplet/cell ratio, laser cytometry, cells loaded with oleic acid
Outline: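 Cells seeded at 5,000 per well were treated with compounds over a concentration series and loaded with oleic acid (400 uM, as added). Lipid droplet fluorescence (488 nm excitation, 500-530 nm channel) was read by laser-scanning cytometry and normalized to 20 uM Triacsin C.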

[2] = molecular target: Cytochrome P450 1A2 (Homo sapiens) (UniProt P05177); assay: p450-cyp1a2 (AID 410; calls by dose curve; further: potency means the concentration at half of the fitted maximal effect;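 on activity change, negative = inhibition: -100% = full effect of reference inhibitor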)
Outline: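 20nM CYP1A2, 100uM Luciferin-ME (=Km), 100mM KPO4; cpd 10 min RT; +NADPH regen, 60 min RT; stop/detect 20 min; luminescence. Normalized to furafylline 57 uM = full inhibition.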

[3] = molecular target: Glucocorticoid receptor (Homo sapiens) (UniProt P04150); assay: GR-GFP Redistribution (AID 450;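 active means compounds whose dose series gives a full or clear partial fitted curve of increased nuclear translocation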; further: potency means the concentration at half of the fitted maximal effect); details: U2OS GR-GFP nuclear translocation, laser cytometry, 2 h
[4] = molecular target: Glucocorticoid receptor (Homo sapiens) (UniProt P04150); assay: GR-EFC Redistribution (AID 451; calls by dose curve; further: potency means the concentration at half of the fitted maximal effect); details: CHO-K1 GR-EFC translocation, beta-gal luminescence, 2 h
Outline: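 Translocation of GR-ED fusion to nuclear EA restores b-gal, read by luminescence after 1 h room-temperature detection. Engineered CHO-K1 biosensor cells, 1,000/well, exposed 2 h at 37 C to titrations up to 46 uM final.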

[5] = molecular target: Mitogen-activated protein kinase 10 (Mus musculus) (UniProt Q61831); assay: JNK3 AlphaScreen Assay (AID 530; active means well fitted curve in either direction with a large enough effect, not every such curve was filed as active;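 further: kinase came from lysate of stimulated human HepG2 cells; signal reports phosphorylation of biotinylated GST-cJun 1-79 at Ser73 with 10 µM ATP; on the % scale 0 is the no-effect control and ±100 the full control effect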)
Outline: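 Kinase buffer: 20 mM Tris-HCl pH 7.6, 10 mM MgCl2, 1 mM DTT, 0.1 mM Na3VO4, 0.01% Tween-20; ATP 10 uM. Substrate biotin-GST-cJun(1-79), enzyme from activated HepG2 lysates. Detection by Ser73 phospho-antibody AlphaScreen.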

[6] = molecular target: 3',5'-cyclic-AMP phosphodiesterase 4B (Homo sapiens) (UniProt Q07343); assay: qHTS Assay for Inhibitors of PDE-IV (AID 607; active means well fitted activation curve with a large enough effect in the main read-out, with a control signal flat, not every such curve was filed as active; further: % of control where 0% means no effect)
Outline: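 HEK293 ACTOne cells with CNG channel (1000/well), endogenous PDE4; membrane potential dye, compounds up to 22.9 uM final. Fluorescence Ex 535/Em 590; RO 20-1724 (100 uM final) as reference.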

[7] = molecular target: ATP-dependent 6-phosphofructokinase (Trypanosoma brucei brucei) (UniProt O15648); assay: qHTS Assay to Find Inhibitors of T. brucei phosphofructokinase: hit validation (AID 492961);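 further: luminescence reports ADP formed as PFK phosphorylates fructose-6-phosphate with ATP; on the % scale 0 is the no-effect control and ±100 the full control effect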
Outline: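 Measures ADP output of PFK (1.25 nM) at 0.1 mM ATP, 0.5 mM F6P, pH 8.0 TEA buffer with 5 mM MgCl2. No-enzyme wells define full inhibition; uninhibited enzyme wells define zero.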

[8] = molecular target: Ubiquitin carboxyl-terminal hydrolase 1 (Homo sapiens) (UniProt O94782); assay: Inhibitors of USP1/UAF1: Pilot qHTS (AID 504865);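 further: rhodamine fluorescence freed from ubiquitin-rhodamine substrate followed over time; top concentration of the series differs between compounds; on the % scale 0 is the no-effect control and ±100 the full control effect; nearly all actives have a fitted effect of over 35% in size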
Outline: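 Deubiquitinase activity followed as kinetic rhodamine fluorescence release from 150 nM Ub-Rho. 1 nM USP1/UAF1 with compound, after 15 min room-temperature preincubation, in HEPES pH 7.8 buffer containing TCEP, EDTA, BSA and Tween-20.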

[9] = qHTS profiling for inhibitors of Plasmodium falciparum proliferation (AID 504749);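 further: 0% = DMSO vehicle and full inhibition = artemisinin control; nearly all actives have a fitted effect of over 60% in size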; details: P. falciparum in erythrocytes, SYBR Green DNA, 72 h
Outline: (§1)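 In a 72 h erythrocytic culture (37 C, humidified, 5% CO2) at 2.5% hematocrit and 0.3% starting parasitemia, compounds were tested; SYBR Green I in detergent lysis buffer stained parasite DNA overnight.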

AS120 = assay: as above; details: P. falciparum in erythrocytes, SYBR Green DNA, 72 h; series mostly up to 28.7 µM
Outline: as §1

CP238 = assay: as above; details: P. falciparum in erythrocytes, SYBR Green DNA, 72 h; series mostly up to 12.8 µM
Outline: as §1

CP250 = assay: as above; details: P. falciparum in erythrocytes, SYBR Green DNA, 72 h; series mostly up to 12.8 µM
Outline: as §1

CP262 = assay: as above; details: P. falciparum in erythrocytes, SYBR Green DNA, 72 h; series mostly up to 12.8 µM
Outline: as §1

CP265 = assay: as above; details: P. falciparum in erythrocytes, SYBR Green DNA, 72 h; series mostly up to 12.8 µM
Outline: as §1

FAB9 = assay: as above; details: P. falciparum in erythrocytes, SYBR Green DNA, 72 h; series mostly up to 12.8 µM
Outline: as §1

JCK = assay: as above; details: P. falciparum in erythrocytes, SYBR Green DNA, 72 h; series mostly up to 12.8 µM
Outline: as §1

PC49 = assay: as above; details: P. falciparum in erythrocytes, SYBR Green DNA, 72 h; series mostly up to 12.8 µM
Outline: as §1

[10] = AP1 Signaling Pathway (AID 357; active means well fitted curve in either direction with a large enough effect, not every such curve was filed as active; further: on the % scale 0 is the no-effect control and ±100 the full control effect); details: ME-180 AP-1-bla reporter, EGF-induced, beta-lactamase ratio, 5 h; at 7.69 µM (top of the series) unless noted
Outline: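 ME-180 cells with beta-lactamase reporter under AP-1 response element, stimulated with EC50 EGF; compounds tested in titration series, 5 h at 37 °C. CCF4 substrate added 2.5 h at room temperature; 460/530 nm emission ratio gave %activity and AC50.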

[11] = NFAT Signaling Pathway (AID 444; active means well fitted curve in either direction with a large enough effect, not every such curve was filed as active;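 further: carbachol stimulus at about its EC50 of 1 µM final; on the % scale 0 is the no-effect control and ±100 the full control effect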); details: Jurkat NFAT-bla M1, carbachol, beta-lactamase ratio, 5 h; at 7.69 µM (top of the series) unless noted
Outline: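 Read-out: CCF4 FRET ratio (460 nm/530 nm) after 1 h RT dye loading, used for %activity and AC50 from titration series. Cells: Jurkat NFAT-β-lactamase/M1 line, treated with compound plus 1 uM carbachol for 5 h, 37 °C.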

[12] = Stat Signaling Pathway (AID 446; active means well fitted curve in either direction with a large enough effect, not every such curve was filed as active); details: ME-180 (cervical carcinoma) SIE beta-lactamase reporter, IL-6 stimulated, 5 h; at 7.69 µM (top of the series) unless noted
Outline: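 Normalization used AC90 stimulation (300 pM IL-6) and AC90 inhibition (125 nM pan-JAK inhibitor at 40 pM IL-6). The underlying signal is SIE-driven beta-lactamase in ME-180 cells after 5 h IL-6 exposure with compound.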

[13] = measured here: cell count channel max response
[14] = measured here: lipid channel max response
[15] = at 28.7 µM (top of the series), parasite line A
[16] = at 28.7 µM (top of the series), parasite line B

3',5'-cyclic-AMP phosphodiesterase 4B (Homo sapiens), sequence (Q07343 whole entry, looked up): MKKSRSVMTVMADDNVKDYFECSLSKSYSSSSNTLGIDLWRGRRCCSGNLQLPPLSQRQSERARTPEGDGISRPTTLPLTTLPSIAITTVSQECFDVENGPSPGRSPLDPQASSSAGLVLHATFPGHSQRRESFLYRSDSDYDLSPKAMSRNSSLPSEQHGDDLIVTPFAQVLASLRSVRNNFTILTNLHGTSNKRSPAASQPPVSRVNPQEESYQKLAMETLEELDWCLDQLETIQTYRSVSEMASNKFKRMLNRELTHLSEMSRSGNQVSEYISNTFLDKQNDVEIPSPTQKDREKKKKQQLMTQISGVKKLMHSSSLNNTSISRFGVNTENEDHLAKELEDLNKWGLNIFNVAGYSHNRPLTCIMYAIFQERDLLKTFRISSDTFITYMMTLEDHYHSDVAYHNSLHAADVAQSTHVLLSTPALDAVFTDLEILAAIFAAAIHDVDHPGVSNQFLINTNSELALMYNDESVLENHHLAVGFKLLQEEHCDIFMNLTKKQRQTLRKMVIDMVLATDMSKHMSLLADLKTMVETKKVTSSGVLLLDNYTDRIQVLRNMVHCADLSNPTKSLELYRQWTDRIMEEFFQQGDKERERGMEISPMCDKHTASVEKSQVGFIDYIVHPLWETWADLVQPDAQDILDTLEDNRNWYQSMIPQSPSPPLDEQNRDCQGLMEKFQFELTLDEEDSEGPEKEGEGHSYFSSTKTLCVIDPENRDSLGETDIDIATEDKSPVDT
Ubiquitin carboxyl-terminal hydrolase 1 (Homo sapiens), sequence (O94782 whole entry, looked up): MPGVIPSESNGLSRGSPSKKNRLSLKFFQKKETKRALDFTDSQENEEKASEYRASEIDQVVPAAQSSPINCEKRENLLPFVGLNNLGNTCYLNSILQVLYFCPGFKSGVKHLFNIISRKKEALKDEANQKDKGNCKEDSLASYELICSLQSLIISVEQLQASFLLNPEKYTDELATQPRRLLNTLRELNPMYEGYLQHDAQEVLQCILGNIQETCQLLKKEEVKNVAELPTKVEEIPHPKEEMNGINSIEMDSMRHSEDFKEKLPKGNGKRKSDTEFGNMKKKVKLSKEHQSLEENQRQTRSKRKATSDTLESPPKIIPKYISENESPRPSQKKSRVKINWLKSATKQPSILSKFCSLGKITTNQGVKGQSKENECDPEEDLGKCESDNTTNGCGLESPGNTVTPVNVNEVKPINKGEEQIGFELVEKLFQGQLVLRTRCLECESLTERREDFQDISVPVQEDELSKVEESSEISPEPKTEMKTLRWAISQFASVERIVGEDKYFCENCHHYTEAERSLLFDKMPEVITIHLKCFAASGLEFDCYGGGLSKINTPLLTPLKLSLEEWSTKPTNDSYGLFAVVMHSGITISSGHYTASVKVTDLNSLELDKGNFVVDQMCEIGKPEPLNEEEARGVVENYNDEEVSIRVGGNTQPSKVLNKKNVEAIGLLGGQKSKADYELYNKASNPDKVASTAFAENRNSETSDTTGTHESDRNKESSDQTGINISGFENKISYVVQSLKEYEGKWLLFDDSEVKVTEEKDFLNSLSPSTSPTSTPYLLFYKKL
Glucocorticoid receptor (Homo sapiens), sequence (P04150 whole entry, looked up, the tested form may be a part): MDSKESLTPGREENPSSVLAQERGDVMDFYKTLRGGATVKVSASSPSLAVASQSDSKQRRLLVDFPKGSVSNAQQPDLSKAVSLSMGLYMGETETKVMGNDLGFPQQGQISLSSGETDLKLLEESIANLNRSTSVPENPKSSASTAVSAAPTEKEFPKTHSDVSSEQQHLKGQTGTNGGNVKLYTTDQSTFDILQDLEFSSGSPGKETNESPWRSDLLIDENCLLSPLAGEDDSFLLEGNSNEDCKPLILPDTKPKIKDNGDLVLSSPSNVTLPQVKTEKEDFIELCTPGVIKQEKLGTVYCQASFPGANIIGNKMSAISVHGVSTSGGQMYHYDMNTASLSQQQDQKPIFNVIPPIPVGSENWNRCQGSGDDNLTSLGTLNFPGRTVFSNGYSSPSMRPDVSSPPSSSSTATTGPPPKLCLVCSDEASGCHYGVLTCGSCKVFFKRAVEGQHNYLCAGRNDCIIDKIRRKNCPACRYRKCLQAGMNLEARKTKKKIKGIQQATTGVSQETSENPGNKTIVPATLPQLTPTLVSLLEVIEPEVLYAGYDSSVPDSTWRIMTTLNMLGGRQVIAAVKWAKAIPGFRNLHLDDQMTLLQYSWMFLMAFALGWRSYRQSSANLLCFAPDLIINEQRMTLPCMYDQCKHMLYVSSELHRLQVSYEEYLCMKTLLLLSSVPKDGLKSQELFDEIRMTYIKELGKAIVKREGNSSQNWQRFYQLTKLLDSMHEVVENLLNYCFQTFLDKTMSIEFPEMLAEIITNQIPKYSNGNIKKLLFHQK
Cytochrome P450 1A2 (Homo sapiens), sequence (P05177 whole entry, looked up): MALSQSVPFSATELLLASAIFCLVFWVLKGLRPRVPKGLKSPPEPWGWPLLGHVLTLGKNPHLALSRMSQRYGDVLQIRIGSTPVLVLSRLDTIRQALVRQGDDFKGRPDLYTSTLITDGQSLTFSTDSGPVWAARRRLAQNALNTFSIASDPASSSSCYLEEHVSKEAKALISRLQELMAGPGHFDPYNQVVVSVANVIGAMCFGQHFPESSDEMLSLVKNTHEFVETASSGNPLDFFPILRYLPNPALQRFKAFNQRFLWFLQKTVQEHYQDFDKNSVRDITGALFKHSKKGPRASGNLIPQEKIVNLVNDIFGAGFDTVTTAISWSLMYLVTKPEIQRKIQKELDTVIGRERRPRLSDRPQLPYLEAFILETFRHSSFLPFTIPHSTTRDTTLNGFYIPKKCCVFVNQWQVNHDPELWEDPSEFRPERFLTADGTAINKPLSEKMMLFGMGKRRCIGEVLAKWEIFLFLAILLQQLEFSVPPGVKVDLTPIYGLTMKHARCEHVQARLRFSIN
ATP-dependent 6-phosphofructokinase (Trypanosoma brucei brucei), sequence (O15648 whole entry, looked up): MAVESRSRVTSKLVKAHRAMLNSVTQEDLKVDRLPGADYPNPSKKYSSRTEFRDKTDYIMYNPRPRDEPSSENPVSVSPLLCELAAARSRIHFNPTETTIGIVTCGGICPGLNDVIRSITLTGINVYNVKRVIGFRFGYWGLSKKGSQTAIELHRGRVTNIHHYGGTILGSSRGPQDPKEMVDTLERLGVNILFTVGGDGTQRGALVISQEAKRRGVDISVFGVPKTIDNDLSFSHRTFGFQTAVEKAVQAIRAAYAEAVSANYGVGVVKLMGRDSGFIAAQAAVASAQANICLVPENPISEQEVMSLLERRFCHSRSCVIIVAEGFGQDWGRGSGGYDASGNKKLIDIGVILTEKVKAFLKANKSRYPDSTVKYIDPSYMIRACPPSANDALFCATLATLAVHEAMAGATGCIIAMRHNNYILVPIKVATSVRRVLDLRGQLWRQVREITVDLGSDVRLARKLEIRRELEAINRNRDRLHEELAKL

Nc1ccccc1C(=O)CC(N)C(=O)O (stereo not drawn)
10.9% and 14.4%: max response [1, 13]
inactive: activity change, negative = inhibition ([1]; at 57.5 µM (top of the series)) 9.57% and 2.83%
21.6% and 17.6%: max response [1, 14]

O=c1c(O)c(-c2ccc(O)cc2)oc2ccccc12
-12.3%: max response [1, 13]
-1%: max response [1, 14]
inactive: activity change, negative = inhibition ([1]; at 57.5 µM (top of the series)) 8.84%

CC1(C)Oc2ccc(C#N)cc2[C@H](N2CCCC2=O)[C@H]1O
inactive: Potency [3] > 46 µM | Potency [4] > 46 µM | Potency [5] | Potency [6] | activity change, negative = inhibition ([1]; at 57.5 µM (top of the series)) 0.0468% and 5.32% | outcome [7] | Potency [8] | activity, negative = inhibition [9, 15] 10.2% | activity, negative = inhibition [9, 16] 9.46% | Potency (AS120) | Potency (CP238) | Potency (CP250) | Potency (CP262) | Potency (CP265) | Potency (FAB9) | Potency (JCK) | Potency (PC49)
5.79% and -0.997%: max response [1, 13]
6.51% and -0.942%: max response [1, 14]
active: Potency [2] 10 µM

CCN1C(=O)N[C@@H](c2ccccc2)C1=O
inactive: activity change, negative = inhibition [10] -1.74% [at 17.2 µM] | Potency [2] | activity change, negative = inhibition [11] 1.96% [at 17.2 µM] | activity, negative = inhibition [12] -21.2% [at 17.2 µM] | Potency [3] > 20.6 µM | Potency [4] > 20.6 µM | Potency [5] | Potency [6] | activity change, negative = inhibition ([1]; at 25.7 µM (top of the series)) -2.13% | outcome [7] | Potency [8] | activity, negative = inhibition ([9]; at 12.8 µM (top of the series), parasite line A) -3.65% | activity, negative = inhibition ([9]; at 12.8 µM (top of the series), parasite line B) 13.5% | Potency (AS120) | Potency (CP238) | Potency (CP250) | Potency (CP262) | Potency (CP265) | Potency (FAB9) | Potency (JCK) | Potency (PC49)
-10.1%: max response [1, 13]
-9.51%: max response [1, 14]

COc1c2ccoc2nc2c(OC)c(OC[C@H](O)C(C)(C)O)ccc12
-8.76%: max response [1, 13]
active: Potency [2] 10 µM and 25.1 µM
-11%: max response [1, 14]
inactive: activity change, negative = inhibition [10] 1.86% [at 17.2 µM] | activity change, negative = inhibition [11] 15.7% [at 17.2 µM] | activity, negative = inhibition [12] -10.7% [at 17.2 µM] | Potency [3] > 20.6 µM and > 46 µM | Potency [4] > 20.6 µM and > 46 µM | Potency [5] | Potency [6] | activity change, negative = inhibition ([1]; at 25.7 µM (top of the series)) -1.84%

C1CCN2C[C@H]3C[C@H](CN4CCCCC34)C2C1 (stereo partly drawn)
19.7% and 18.8%: max response [1, 14]
inactive: activity change, negative = inhibition ([1]; at 57.5 µM (top of the series)) 2.4% and 4.93% | Potency [8]
17.1% and 11%: max response [1, 13]

C[C@H]1NC(=O)NC1=O
-1.48%: max response [1, 14]
inactive: activity change, negative = inhibition [10] 18% [at 17.2 µM] and -9.42% [at 17.2 µM] | Potency [2] | activity change, negative = inhibition [11] -10.2% [at 17.2 µM] and -1.97% [at 17.2 µM] | activity, negative = inhibition [12] -29.7% [at 17.2 µM] and -2.24% [at 17.2 µM] | Potency [3] > 20.6 µM | Potency [4] > 20.6 µM | Potency [5] | Potency [6] | activity change, negative = inhibition ([1]; at 25.7 µM (top of the series)) -0.728% | Potency [8]
-2.21%: max response [1, 13]

CC1(C)S[C@@H]2[C@H](NC(=O)[C@H](C(=O)O)c3ccsc3)C(=O)N2[C@H]1C(=O)O
-10.5%: max response [1, 13]
inactive: activity change, negative = inhibition [10] -4.81% [at 17.2 µM] and 2.77% [at 17.2 µM] | Potency [2] | activity change, negative = inhibition [11] -7.87% [at 17.2 µM] and 25.2% [at 17.2 µM] | activity, negative = inhibition [12] 6.96% [at 17.2 µM] and -0.401% [at 17.2 µM] | Potency [3] > 20.6 µM | Potency [4] > 20.6 µM | Potency [5] | Potency [6] | activity change, negative = inhibition ([1]; at 25.7 µM (top of the series)) 1.08% | Potency [8] | activity, negative = inhibition [9, 15] -4.85% | activity, negative = inhibition [9, 16] 17.9% | Potency (AS120) | Potency (CP238) | Potency (CP250) | Potency (CP262) | Potency (CP265) | Potency (FAB9) | Potency (JCK) | Potency (PC49)
-8.09%: max response [1, 14]
